Shown are actives, neighbours in structure and some others; about 2.8% of the full set was active somewhere.
Fam108B inh – mouse Fam108B serine hydrolase inhibitors, primary screen, counter-screen for RBBP9 inhibitor project, biochemical, fluorescence polarization | 300,000 tested, 0.33% active | recombinant Fam108B, FP-Rh probe fluorescence polarization | inhibition, % at 9.51 µM;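 active = inhibition above the screen mean inhibition plus 3 SD, computed separately per campaign, cut at about 18% in these data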;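 also: inhibitors lower polarization as less probe binds the enzyme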
PAFAH1B3 FP inh – PAFAH1B3 enzyme inhibitors, primary screen, biochemical, fluorescence polarization, human; Platelet-activating factor acetylhydrolase IB subunit alpha1 (Homo sapiens), Q15102; recombinant PAFAH1B3, FP-rhodamine probe; inhibition, % at 3.39 µM; 340,000 tested, 0.28% active;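 active = inhibition above the screen-wide average of all tested compounds plus 3 SD, cut at about 25% in these data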
pPAFAH FP inh – pPAFAH enzyme inhibitors, primary screen, biochemical, fluorescence polarization, human. Platelet-activating factor acetylhydrolase (Homo sapiens), Q13093. recombinant pPAFAH, FP-rhodamine probe fluorescence polarization. inhibition, % at 3.39 µM. 330,000 tested, 1.5% active;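 active = inhibition above the mean inhibition across the screen plus 3 SD, cut at about 25% in these data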;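 also: inhibitors block binding of the rhodamine activity-based probe so polarization drops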
PAFAH2 FP inh – PAFAH2 enzyme inhibitors, primary screen, biochemical, fluorescence polarization, human; Platelet-activating factor acetylhydrolase 2, cytoplasmic (Homo sapiens), Q99487; recombinant PAFAH2, FP-rhodamine activity probe; inhibition, % at 3.39 µM; 340,000 tested, 0.99% active; AID 492956, 2010;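 active = inhibition above the mean over all tested compounds plus 3 SD, cut at about 30% in these data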;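 also: inhibitors block probe labeling of enzyme so polarization drops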
PAFAH1B2 FP inh – PAFAH1B2 enzyme inhibitors, primary screen, biochemical, fluorescence polarization, human. recombinant PAFAH1B2, FP-rhodamine activity probe. 340,000 tested, 1.2% active. inhibition, % at 3.39 µM. AID 492953, 2010. Platelet-activating factor acetylhydrolase IB subunit alpha2 (Homo sapiens), P68402;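 active = inhibition above the mean of all tested compounds plus 3 SD, cut at about 24% in these data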
PME-1 inh – PME-1 inhibitors via competitive probe labeling, primary screen, biochemical, fluorescence polarization, FP-Rh probe, HTS. 320,000 tested, 0.53% active. Protein phosphatase methylesterase 1 (Homo sapiens), Q9Y570. recombinant PME-1. AID 2130, 2009. inhibition, % at 5.9 µM;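 active = inhibition above the campaign mean of all compounds plus 3 SD, cut at about 26% in these data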;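 also: competitive labeling of PME-1 active site by serine hydrolase directed probe; inhibitors block probe labeling so polarization falls and inhibition rises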
Target sequence (Q9Y570 whole entry, looked up): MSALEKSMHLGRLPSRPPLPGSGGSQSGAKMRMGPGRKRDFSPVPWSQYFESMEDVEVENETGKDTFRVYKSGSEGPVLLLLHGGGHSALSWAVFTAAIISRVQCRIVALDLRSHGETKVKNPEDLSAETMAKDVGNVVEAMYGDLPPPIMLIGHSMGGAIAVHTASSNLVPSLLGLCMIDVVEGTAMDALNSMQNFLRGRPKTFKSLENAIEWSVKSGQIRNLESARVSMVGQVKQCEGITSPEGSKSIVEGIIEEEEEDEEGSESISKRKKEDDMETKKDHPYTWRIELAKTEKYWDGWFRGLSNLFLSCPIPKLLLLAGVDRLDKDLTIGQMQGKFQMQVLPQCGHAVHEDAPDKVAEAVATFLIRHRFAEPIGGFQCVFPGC
PAFAH2 confirm – PAFAH2 enzyme inhibitors, confirmation, biochemical, fluorescence polarization, human. shares compounds with PAFAH2 FP inh. recombinant PAFAH2, FP-rhodamine activity probe. inhibition, % at 3.39 µM. 2,300 tested, 65% active;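 active = mean inhibition over three repeats above a set limit taken from the earlier primary screen, cut at about 30% in these data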;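 also: inhibitor blocks binding of rhodamine activity probe so polarization falls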
Each line names hits and unclear results; the compound was inactive in the other large screens (follow-up assays come after a bar, where shown).

COc1ccc(C(=O)OCC(=O)Nc2cccc(S(=O)(=O)N3CCCCCC3)c2)cc1[N+](=O)[O-]	PAFAH2 FP inh 38.3 (no result: Fam108B inh, pPAFAH FP inh, PME-1 inh) | PAFAH2 confirm inactive
Cc1ccc(S(=O)(=O)Nc2ccc3c(c2)nc2n3CCN(Cc3ccccc3)C2)cc1	none
COC(=O)c1ccc(OC(=O)/C=C/c2ccco2)cc1	none
Cc1ccc(C(=O)NC(=S)NNC(=O)c2ccccc2O)cc1	none
Cc1cc(O)c(/C=N/Nc2cccc(Cl)c2)c(=O)o1	PAFAH2 FP inh 38.2 | PAFAH2 confirm 30.4
Cc1ccc(C)c(/C=C/C(=O)c2ccccc(=O)c2O)c1	none
Cc1ccc(S(N)(=O)=O)cc1NC(=O)C(c1ccccc1)c1ccccc1	none
O=C(CN1CC(c2ccccc2)CC1=O)Nc1ccc2c(c1)OCO2 (centres undefined)	PAFAH2 FP inh 31.9 | PAFAH2 confirm inactive
Cc1ccc(C(=O)OCC(=O)Nc2ncc(C(F)(F)F)cc2Cl)cc1NC(=O)c1ccco1	PAFAH2 FP inh 36.1 | PAFAH2 confirm inactive
O=C(COC(=O)c1ccc(Cl)nc1)Nc1ccc2c(c1)OCCO2	none (no result: Fam108B inh)
CSc1ccc(CN(C)CC(=O)NC(=O)NCCC2=CCCCC2)cc1	none (no result: Fam108B inh)
Cc1ccsc1C(=O)OCC(=O)Nc1cccc(S(=O)(=O)N2CCOCC2)c1	PAFAH2 FP inh 77 | PAFAH2 confirm 58
O=C(COC(=O)c1ccco1)NC1CCCCC1	PAFAH2 FP inh 79.8 | PAFAH2 confirm 67.9
COC(=O)Nc1nc(-c2ccccc2)c(C(=O)c2ccccc2)s1	PAFAH2 FP inh 53.1 | PAFAH2 confirm 50.0
O=C(COC(=O)c1ccc(F)c(S(=O)(=O)N2CCOCC2)c1)NCCc1ccc(F)cc1	PAFAH2 FP inh 30.1 (no result: Fam108B inh, PME-1 inh) | PAFAH2 confirm inactive
O=C(O)COc1ccccc1/C=C1\SC(=S)N(NC(=O)c2ccccc2O)C1=O	none
CC(=O)c1ccc(S(=O)(=O)N2CCNC(=O)C2)cc1	none (no result: Fam108B inh, PME-1 inh)
COC(=O)CCC(=O)OC1(C)C(=O)C=C2C=C3CCCN3C=C2C1=O (centres undefined)	none
Cc1ccc(C(=O)OCC(=O)Nc2cccc(S(=O)(=O)N3CCOCC3)c2)o1	none (no result: Fam108B inh)
CC12CCC(=O)N1C(C(=O)NNC(=O)c1ccccc1)CS2 (centres undefined)	none
N#C/C(=C/c1cn[nH]c1-c1cccc(Br)c1)C(=O)O	none
Cc1ccc(C(=O)OCC(=O)NN2C(=O)NC3(CCC(C)CC3)C2=O)cc1 (centres undefined)	PAFAH2 FP inh 74.1 | PAFAH2 confirm 54.2
C=CCSC1=N/C(=C\c2cc(OCC)c(OC(C)=O)c([N+](=O)[O-])c2)C(=O)S1	PAFAH2 FP inh 59.6, PME-1 inh 64.4 | PAFAH2 confirm 64.6
Cc1ccc(C(=O)OCC(=O)NCCC2=CCCCC2)s1	PAFAH2 FP inh 61.1 | PAFAH2 confirm 60.2
COP(=O)(OC)c1nc(-c2ccc(C)cc2)oc1N1CCCCC1	none
COc1ccc(NC(=O)CN(C)C(=O)c2ccc3[nH]c4c(c3c2)CC(C)CC4)cc1 (centres undefined)	none
COc1cc2c(cc1OC)-c1cc(OCc3cccnc3)nc(=O)n1CC2	PAFAH2 FP inh 61.3 (no result: Fam108B inh, pPAFAH FP inh, PME-1 inh) | PAFAH2 confirm 53.8
O=C(NC(=S)NNC(=O)c1ccccc1O)c1ccc([N+](=O)[O-])cc1	PAFAH2 FP inh 31.8 | PAFAH2 confirm inactive
CC(C)c1ccc(NC2CCCN(C(=O)c3ccc4nccnc4c3)C2)cc1 (centres undefined)	none
COc1ccc(S(=O)(=O)N2CCOCC2)cc1NC(=O)c1cccc(Cl)c1	none
Cc1nc(C(F)(F)F)c(C(=O)N/N=C(\N)c2cccnc2)s1	none
Cc1ccc(CNC(=O)CCn2cc(-c3ccc(C)cc3)nc2-c2ccncc2)cc1	none
COc1cc(C(=O)OCC(=O)Nc2cccc(S(=O)(=O)N3CCCC3)c2)ccc1OCC(C)C	PAFAH2 FP inh 44.7 | PAFAH2 confirm 45.3
CCCCCCCCCCCC1=C(O)C(=O)C=C(O)C1=O	PAFAH2 FP inh 52.8 | PAFAH2 confirm 39.9
O=C(O/N=C1\CCS(=O)(=O)c2sccc21)c1ccc(F)cc1	PAFAH2 FP inh 52.1 | PAFAH2 confirm 55.3

Screening results from PubChem.
